ATXN2 expr inh: ATXN2 expression inhibition; HEK-293 ATXN2-luciferase reporter, luminescence, 24 h; Potency, µM (doses to about 57 µM), without a hit: top-dose activity change, negative = inhibition, most hits filed as inhibitors; 0.72% of 360,000 active; AID 1745845; note: potency is the fitted concentration of half-maximal effect; % is set by controls: 0 for no effect and ±100 for the full control effect; nearly all actives have a fitted effect of over 55% in size
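qHTS (up to 57 uM final) was run with 24 h compound exposure of reporter cells at 37 °C. Each well was multiplexed: SteadyGlo luminescence measured ATXN2-luciferase expression after a fluorogenic Gly-Phe-AFC viability readout (25 uM final).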
USP1-UAF1 inh: inhibitors of human USP1/UAF1 deubiquitinase | recombinant USP1/UAF1, Ub-Rhodamine cleavage fluorescence | Potency, µM (titrated, usually from 57.1 µM), for the others: at the highest dose activity change, negative = inhibition, usual class: inhibitors | 0.23% of 390,000 active; note: potency is the fitted concentration of half-maximal effect; % is set by controls: 0 for no effect and ±100 for the full control effect; nearly all actives have a fitted effect of over 60% in size
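1 nM enzyme complex + cpd, 15 min RT; start with Ub-Rho 150nM final; kinetic fluorescence ex 480/em 540, 6 reads q60 s. Buffer 50mM HEPES pH 7.8, 0.5mM EDTA, 0.1 mg/ml BSA, 1mM TCEP, 0.01% Tween-20.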
IL-1B inflam inh: inflammasome signaling inhibition, IL-1 beta readout; THP-1 LPS/ATP IL-1B secretion, AlphaLISA, 16 h; stronger effect = lower value; activity change, % at 57.5 µM; 4.7% of 360,000 active; in the data active = activity change below about -50%; inconclusive = mostly about -30% to -49%; note: % is set by controls: 0 for no effect and ±100 for the full control effect
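THP-1 cells pretreated 1 hr with compounds (up to 57.5 uM final), then stimulated with LPS (250 ng/mL final) plus ATP (1.25 mM final); secreted IL-1B measured by AlphaLISA after 16 hr, decreased signal indicating inhibition.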
ATXN viability: cell viability loss in ATXN counter-screen. S2 cells (HEK-293 line with an ATXN2-luciferase reporter) viability, CellTiter-Fluor protease fluorescence, 24 h. Potency, µM (top dose mostly 56.7 µM), most hits filed as cytotoxic. 0.49% of 400,000 active; note: potency is the fitted concentration of half-maximal effect; nearly all actives have a fitted effect of over 40% in size
USP2a inh: blocks human ubiquitin-specific protease USP2a | O75604 | USP2 core, Ub-CHOP2 coupled fluorogenic reporter, 485/531 | Potency, µM (series often up to 38.3 µM), inactives show top-dose activity change, negative = inhibition, actives largely listed as inhibitors | 0.01% of 330,000 active | AID 463254;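 note: potency is the fitted concentration of half-maximal effect; plate controls were DMSO wells for no effect and full inhibition by NEM control for full effect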
Target sequence (O75604 whole entry, looked up): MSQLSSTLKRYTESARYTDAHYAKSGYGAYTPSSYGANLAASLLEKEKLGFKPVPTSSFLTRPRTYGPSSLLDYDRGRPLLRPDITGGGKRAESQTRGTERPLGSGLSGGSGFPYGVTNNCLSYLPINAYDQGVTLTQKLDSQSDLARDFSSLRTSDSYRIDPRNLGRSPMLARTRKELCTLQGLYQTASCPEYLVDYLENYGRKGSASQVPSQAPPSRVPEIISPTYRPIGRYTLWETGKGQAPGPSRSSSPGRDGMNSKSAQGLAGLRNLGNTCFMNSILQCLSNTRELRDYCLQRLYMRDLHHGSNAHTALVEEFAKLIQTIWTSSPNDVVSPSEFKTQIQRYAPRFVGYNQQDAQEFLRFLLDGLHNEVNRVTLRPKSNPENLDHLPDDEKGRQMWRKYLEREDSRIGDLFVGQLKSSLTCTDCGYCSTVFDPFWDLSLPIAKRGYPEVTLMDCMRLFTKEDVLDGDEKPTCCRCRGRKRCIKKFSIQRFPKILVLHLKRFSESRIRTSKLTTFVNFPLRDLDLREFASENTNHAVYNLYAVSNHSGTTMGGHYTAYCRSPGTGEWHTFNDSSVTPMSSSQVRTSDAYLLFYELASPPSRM
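Deubiquitinase activity read as fluorescence (485/531 nm) after Ub-CHOP2 cleavage activates the enterokinase reporter on its substrate; USP2 core 10nM, Ub-CHOP2 and substrate 25nM each, 30min compound preincubation then 60min RT; data normalized to NEM, curves fitted.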
* = called active by the depositor; i = inactive; ? = inconclusive; · = not tested or not shown; [ ] = dose if it differs, or a comment. In the library only some 4.8% were active in any assay of this set; here they are far more common. Unless noted, calls come from the whole dose curve; as a rule, active = well fitted curve in the direction sought with a large enough effect; inconclusive = small, poorly fitted or top-dose-only effect, or another doubt; inactive = no such curve, though single readings can be large; an effect the other way counts as inactive or inconclusive.

SMILES	ATXN2 expr inh	USP1-UAF1 inh	IL-1B inflam inh	ATXN viability	USP2a inh
CN(C)CCN(C(=O)c1ccc2ccccc2c1)c1nc2c(F)cccc2s1	2%	-18%	-21	i	2%
COC(=O)[C@@]1(Cc2ccc(OC)cc2)[C@H]2c3cc(C(=O)N4CCCC4)n(CCO)c3C[C@H]2CN1C(=O)c1ccccc1	5%	-14%	-17	i	-1%
Nc1ccccc1SC(CC(=O)c1ccccc1)c1cccc([N+](=O)[O-])c1 (stereo not drawn)	·	?	-104*	·	·
COc1ccccc1CNc1ncnc2c1nc1n2CCCC1	47%	-14%	·	i	·
Cc1ccc(C)c(NC(=O)c2cnn(-c3ccccc3)c2C)c1	25%	-6%	-58*	i	-1%
COc1ccc(OCC(O)CNC(C)c2ccccc2)cc1 (stereo not drawn)	·	-6%	-12	i	1%
O=C(c1ccc2c(c1)N(Cc1ccccc1)C(=O)c1ccccc1S2(=O)=O)N1CCN(c2ccccn2)CC1	·	-27%	·	·	·
CC(C)=CCC/C(C)=C/CNC(=O)C[C@H]1C[C@H](C(=O)N2CCCCC2)[C@@]2(C)c3[nH]c4cc(CCC(=O)N(C)C)ccc4c3CCN2C1=O	?	?	-68*	32µM*	4%
COc1ccccc1CNC(=O)C1CCN(S(=O)(=O)Cc2ccccc2)CC1	6%	?	·	i	·
CN(C)CCCN(C(=O)c1ccco1)c1nc2ccc(Br)cc2s1	25µM*	-20%	-70*	?	1%
COc1ccc2nc(NC(=O)c3nc(S(=O)(=O)Cc4ccccc4)ncc3Cl)sc2c1	·	-21%	·	·	·
CCCN(CCC)Cc1c(C(=O)N/N=C/C(C)=C\c2ccccc2)nnn1-c1nonc1N	?	-25%	-68*	?	2%
COc1ccc(-c2cc(C(=O)N3CCN(S(=O)(=O)c4ccc(C)cc4)CC3)[nH]n2)cc1	-3%	-11%	-20	i	1%
NS(=O)(=O)c1ccc(CCNc2ccn3nc(-c4ccccc4)cc3n2)cc1	5%	·	-22	i	·
Cc1ccccc1C(=O)Nc1ccc(N2CCCC2)cc1	32%[11.3 µM]	1%	-55*	i	2%
COc1cccc([C@@H](C)NCCCc2ccccc2Cl)c1	4%	·	·	·	·
COc1ccccc1CNc1nc(NCc2ccc(C(C)C)cc2)c2sccc2n1	32µM*	·	-83*	·	·
CNCc1ccccc1Sc1cccc2ccccc12	-37%	-2%	-55*	i	2%
CC[C@]12c3[nH]c4cc(-c5ccco5)ccc4c3CCN1C(=O)[C@@H](CC(=O)NC/C=C(\C)CCC=C(C)C)C[C@@H]2C(=O)N1CCN(C(=O)c2ccco2)CC1	?	?	?	i	-19%
CN1C2CCC1/C(=C\c1ccccc1F)C(=O)/C2=C/c1ccccc1F	-36%	0%	-101*	?	0%
CCOC(=O)Cn1cc(/C=C(/C#N)C(=O)NC(C)C)c2ccccc21	4%	-25%	-1	i	1%
CCOc1ccc(CCNC(=O)CCc2c(C)nc3c4c(C)cc(C)nc4nn3c2C)cc1	·	-26%	·	·	·
COc1cc(CNCCc2ccc(F)cc2)ccc1OCc1ccc(Cl)nc1	?	-4%	-56*	?	2%
Cc1ccc(NC(=O)[C@@H]2O[C@H](CO)[C@H](O)[C@H](O)[C@H]2O)cc1C(F)(F)F	6%	·	32	i	·
COc1ccc(C)cc1Nc1n[n+](-c2ccccc2)c(-c2c(Cl)cccc2Cl)s1	0%	-28%	0	11µM*	-1%
SMILES	ATXN2 expr inh	USP1-UAF1 inh	IL-1B inflam inh	ATXN viability	USP2a inh
CCCN1Cc2cccc(C(=O)NCCc3cccc(C)c3)c2C1=O	·	-11%	-9	i	0%
Cc1ccc2c(C(=O)CCl)c(C)[nH]c2c1	20%	-26%	-98*	i	9%
Cc1ccc(S(=O)(=O)CCC(=O)N(Cc2nnc(-c3ccc(Cl)cc3)o2)C2CC2)cc1	·	-16%	-17	?	3%
CC(CC(=O)Nc1ncc([N+](=O)[O-])s1)c1ccccc1 (stereo not drawn)	-14%	0%	-63*	?	8%
Cc1c(CN(C)C)c2c(n1C)C(=O)c1ccc(Br)cc1-2	?	-8%	·	i	3%
COCCn1ccc2c(OCC(=O)Nc3ccccc3F)cccc2c1=O	9%	-25%	·	?	·
CC(C)Oc1ccc2ccccc2c1CNC[C@H]1O[C@@H](n2cnc(C(N)=O)n2)[C@H](O)[C@@H]1O	1%	-12%	6	i	·
O=c1c(C(c2ccc(Br)cc2)c2c(O)nc3n(c2=O)CCS3)c(O)nc2n1CCS2	2%	-19%	-69*	?	13%
CCC1CCC(C(=O)NC(C(=O)Nc2cccc(OC)c2)C(C)C)CC1 (stereo not drawn)	3%	-27%	·	i	·
Cc1ccc(Cl)cc1N1CCN(C(=O)c2cc(S(=O)(=O)N3CCCC3)c[nH]2)CC1	·	-7%	·	·	·
O=C(/C=C/c1ccc(Cl)cc1Cl)NCCSc1ccccc1	25%	-20%	-88*	i	7%
O=C(Nc1ccc(Cl)cc1C(=O)Nc1ccccn1)c1ccco1	-4%	-31%	-52*	i	2%
Cc1nc(C2CCCCC2)c(-c2ccc(S(N)(=O)=O)c(F)c2)o1	25%	·	·	i	·
CC1CCCCN1CCNC(=O)c1cc2c(=O)n(C)c3ccccc3c2n1C (stereo not drawn)	-26%	-5%	-55*	?	2%
Cc1nc2cc(C(=O)OCC(=O)NC3CCS(=O)(=O)C3)ccc2n1-c1ccccc1 (stereo not drawn)	25%	-17%	-8	i	1%
CCN1CCN(c2sc(S(=O)(=O)CC)nc2S(=O)(=O)c2ccc(Cl)cc2)CC1	·	-28%	-66*	?	·
Cc1cccc(NC(=O)CNC(=O)Cc2ccc(S(=O)(=O)N3CCOCC3)s2)c1C	·	-18%	9	i	3%
CC(C)(C)c1ccc(S(=O)(=O)N2CCC(c3ccncc3)CC2)cc1	?	-8%	·	?	·
C/C(=N\Nc1nc2ccccc2[nH]1)c1ccc2c(c1)OCO2	?	-11%	-83*	i	10%
OCCOCCN1CCN(C2=Nc3ccccc3Sc3ccccc32)CC1	-3%	14%	-15	i	-1%
CC(=O)c1c(NCCc2ccccc2)nc(=S)n(-c2ccccc2)c1C	-55%	-12%	-101*	?	0%
CS(=O)(=O)c1nc(S(=O)(=O)c2ccc(Cl)cc2)c(N2CCOCC2)s1	-5%	-22%	-76*	i	0%
CC1CCC(C(C)C)C(OCC(O)CNC(C)(C)C)C1 (stereo not drawn)	·	-24%	-27	i	0%

Assay outcomes as filed in PubChem BioAssay.
